Assay outcomes as filed in PubChem.
TrxR1 inh = qHTS Assay for Inhibitors of Mammalian Selenoprotein Thioredoxin Reductase 1 (TrxR1): qHTS | recombinant rTrxR1, NADPH fluorescence consumption, selenite substrate | Potency, µM (titrated, usually from 114 µM), without a hit: at the highest dose activity change, negative = inhibition, hits mostly inhibitors | AID 588453, 2011 | 390,000 tested, 1% active; further: potency means the concentration at half of the fitted maximal effect; on the % scale 0 is the no-effect control and ±100 the full control effect; nearly all actives have a fitted effect of over 65% in size
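Rat TrxR1 (90 nM in the dispensed reagent) was pre-reduced with 400 uM NADPH for 5 min at room temperature, then incubated with compound for 15 min. After 400 uM selenite was added, NADPH fluorescence (Ex 340/Em 450 nm) was followed for 8 min.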
GALK inh = qHTS Assay for Inhibitors of Human Galactokinase (GALK). P51570. Purified GALK, Kinase-Glo residual ATP luminescence. Potency, µM (doses to about 57.5 µM), inactives show at the highest dose activity change, negative = inhibition, hits mostly inhibitors. 270,000 tested, 0.007% active. AID 1868, 2009; further: potency means the concentration at half of the fitted maximal effect; on the % scale 0 is the no-effect control and ±100 the full control effect
Target sequence (P51570 whole entry, looked up): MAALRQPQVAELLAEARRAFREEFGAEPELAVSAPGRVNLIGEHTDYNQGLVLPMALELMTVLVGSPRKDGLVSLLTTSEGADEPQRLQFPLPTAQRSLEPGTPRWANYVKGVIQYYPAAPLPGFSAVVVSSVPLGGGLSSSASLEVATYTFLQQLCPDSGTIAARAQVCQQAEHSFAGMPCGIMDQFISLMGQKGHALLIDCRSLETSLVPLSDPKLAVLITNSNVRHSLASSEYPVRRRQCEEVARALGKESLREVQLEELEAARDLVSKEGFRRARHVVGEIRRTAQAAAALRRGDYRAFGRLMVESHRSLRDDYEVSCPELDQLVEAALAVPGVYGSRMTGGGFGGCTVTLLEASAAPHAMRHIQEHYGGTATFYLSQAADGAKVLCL
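Compounds were pin-transferred into ATP buffer (35 uM final), then GALK plus galactose (5 nM, 100 uM final) was added. After 1 h at room temperature, Kinase-Glo Plus was added and luminescence read after 10 min.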
PINK1 expr mod = A Quantitative High throughput Screen to Identify Chemical Modulators of PINK1 Expression; PINK1 immunofluorescence, high-content cytometry, 24 h; Potency, µM (highest dose often 76.6 µM), for inactives: top-dose activation (PINK1 increase), actives largely listed as activators; 410,000 tested, 0.2% active; AID 624263, 2012; active means well fitted activation curve with a large enough effect; inconclusive means small, poorly fitted or top-dose-only effect; cell line not stated here; further: potency means the concentration at half of the fitted maximal effect; % of control where 0% means no effect; nearly all actives have a fitted effect of over 65% in size
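A stable cell line was treated with compounds at 5 concentrations for 24 hours, with CCCP as control. PINK1 levels and mitochondrial localization were measured by immunofluorescence with mitochondrial, cell and nuclear markers after fixation, read by laser-scanning cytometry.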
miR-21 reporter = qHTS Assay for Modulators of miRNAs and/orActivators of miR-21. HeLa miR-21 FLuc reporter, luciferase, 48 h. Potency, µM (top dose mostly 38.3 µM), without a hit: at the highest dose activity change, positive = activation, most hits filed as activators. 340,000 tested, under 10 active;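 further: % of control where 0% means no effect; miR-21 action dims this reporter so a rising signal means less miR-21 action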
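HeLa cells endogenously expressing miR-21, stably carrying CMV-driven firefly luciferase with a downstream miR-21 binding site, 2000 cells/well. Titrations up to approximately 40 uM, 48 hours; luciferase luminescence read.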
TrxR1 substrate = qHTS Assay for Substrates of Mammalian Selenoprotein Thioredoxin Reductase 1 (TrxR1): qHTS; purified TrxR1 substrate turnover, NADPH consumption readout; Potency, µM (highest dose often 114 µM), without a hit: at the top dose activity change, negative = substrate turnover; 390,000 tested, 0.01% active; further: potency means the concentration at half of the fitted maximal effect; on the % scale 0 is the no-effect control and ±100 the full control effect; nearly all actives have a fitted effect of over 50% in size
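Rat TrxR1, dispensed at 90 nM, was prereduced with 400 uM NADPH (final) for 5 min at ~22 deg C, then incubated with compound 15 min before 400 uM selenite. A first-read NADPH fluorescence drop versus no-compound background flagged substrates.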
* hit, by the source's call; ? = inconclusive; . = not tested or not shown; ! = not confirmed by another sample; [ ] = dose if it differs, or a comment. Shown are actives, neighbours in structure and some others; about 1.1% of the full set was active somewhere. Unless noted, the call rests on the fitted dose curve; in most records, active means well fitted curve in the direction sought with a large enough effect; inconclusive means small, poorly fitted or top-dose-only effect, or another doubt; inactive means no such curve, though single readings can be large; an effect the other way counts as inactive or inconclusive.

SMILES	TrxR1 inh	GALK inh	PINK1 expr mod	miR-21 reporter	TrxR1 substrate
O=C(Nc1ccc(Cl)cc1)Nc1nnc(-c2ccncc2)s1	-12%	-1%	7.9µM*	-8%	-5%
N#C/C(=C/c1ccc(N2CCCCCC2)o1)c1cccc(F)c1	?	-4%	8.9µM*	-1%	-5%
CCOC(=O)C1CCCN(C(=O)c2ccc(-c3ccc([N+](=O)[O-])cc3)o2)C1 (stereo not drawn)	10µM*	.	8%	.	0%
N#C/C(=C/c1ccc(N2CCCCCC2)o1)c1ccc(F)cc1	5µM*	.	21%	.	11%[57.1 µM]
Cc1ccc(C(=O)O/N=C(\N)c2cccc([N+](=O)[O-])c2)cc1	11%	-1%	0%[38.3 µM]	-48%	3%
CCCCOc1ccc(C2C3CN(C(=O)OCC)CC=C3C(C#N)=C(N)C2(C#N)C#N)cc1OC (stereo not drawn)	0%	-10%	20%[38.3 µM]	-4%	6%
Cn1c(=O)c(C(=O)CCl)c(N)n(CC2CC2)c1=O	14µM*	.	0%	-7%	-6%[57.1 µM]
COc1ccc(CCC(=O)NCc2nc3cccnc3n2Cc2ccccc2)cc1	19%[57.1 µM]	.	0%	-1%	3%[57.1 µM]
COc1cc(OC)c2nc(-c3cc4c(c(OC)c3)OCCN(C(=O)C(C)c3n[nH]c(=O)c5ccccc35)C4)cc(C)c2c1 (stereo not drawn)	.	.	1%	.	.
CCN(C(=O)COC(=O)/C=C/c1ccc(C)o1)c1c(N)n(Cc2ccccc2)c(=O)[nH]c1=O	40µM*	.	1%	.	-5%
COc1cc(Cl)c(C)cc1N1C(=O)[C@@H]2C[C@H]1CN2Cc1ccccn1	.	.	1%	.	.
O=c1[nH]c2cc3c(cc2cc1C(c1nnnn1CC1CCCO1)N1CCCCCC1)OCCO3 (stereo not drawn)	22µM*	3%	-1%[38.3 µM]	-1%	14%
O=C(Nc1ccc(F)cc1)Nc1nnc(-c2ccncc2)s1	8%[57.1 µM]	-3%	3%[38.3 µM]	-7%	7%[57.1 µM]
CN(CCO)c1cc(N2CCCCC2)c2nonc2c1[N+](=O)[O-]	45µM*	3%	0%	0%	-18%
COCCCn1c2nc3ccccc3nc2c2c(=O)n(Cc3ccc(Cl)cc3)cnc21	12%	12%	5%	1%	19%
COC(=O)c1ccc(C(C2C(=O)CC(C)(C)CC2=O)C2C(=O)CC(C)(C)CC2=O)cc1	-46%	3%	1%	-2%	-2%[57.1 µM]
Cc1nc2sccn2c1CN1CCOc2ccc(CN3CCN(c4ccc(F)cc4)CC3)cc2C1	.	.	0%	.	.
Oc1ccc(NCc2ccc(OCc3ccccc3)cc2)cc1	28µM*!	1%	1%	-19%	-10%
CCCN1CNc2c(c(=O)[nH]c(=S)n2CCCc2ccccc2)C1	-7%	.	0%	.	3%
COc1ccccc1C1CN(CCNC(=O)c2sccc2Cl)Cc2ccccc2O1 (stereo not drawn)	.	.	0%	.	.
Cc1oc(=O)c(NC(=O)c2ccccc2)cc1C(=O)c1ccccc1	40µM*	4%	2%	22%	-8%
CCCn1c2ccccc2c2cnn(CC(=O)Nc3ccc(C)cc3Br)c(=O)c21	14%	.	?	9%	-1%
CCn1c(/C=C/c2c(C)n(CC)c3ccccc23)nc2ccccc2c1=O	0%	0%	18µM*	-4%	0%
O=C(NC1CCC(O)CC1)c1ccc(-c2ccc([N+](=O)[O-])cc2)o1 (stereo not drawn)	3.2µM*	-3%	1%	-33%	-2%
Cc1ccccc1C(=O)N1CCC(C(=O)N2CCN(c3ncccn3)CC2)CC1	9%	.	-1%	.	3%
SMILES	TrxR1 inh	GALK inh	PINK1 expr mod	miR-21 reporter	TrxR1 substrate
Cc1oc(-c2ccccc2F)nc1CS(=O)(=O)CC(=O)NCCc1ccc(Cl)cc1	-7%	.	1%	-4%	8%
CCCN1CC=C2C(C#N)=C(N)C(C#N)(C#N)C(c3cccc(OC)c3OC)C2C1 (stereo not drawn)	-24%	-2%	10µM*	0%	14%
O=C1C(=O)C(c2cc(O)c(O)c(O)c2)Oc2cc(O)cc(O)c21 (stereo not drawn)	13µM*	.	0%	.	-6%
Cc1ccc(CNC(=O)CSc2ccc(-c3ccco3)nn2)cc1	?	1%	1%	-11%	-12%
O=C(c1ccc(-c2ccc([N+](=O)[O-])cc2)o1)N1CCN(S(=O)(=O)c2cccs2)CC1	45µM*	.	8%	.	5%
CC(=O)c1cc(-c2ccc(F)cc2)n(CCC(=O)Nc2nc3c(C)cccc3s2)c1C	19%[57.1 µM]	.	8%	-1%	-3%[57.1 µM]
CCN(CC)c1ccc(S(=O)(=O)N2CCOCC2)cc1NC(=O)COC(=O)/C=C/c1ccccc1	-4%	.	1%	.	-11%
Cc1c(CCO)sc[n+]1CCc1ccccc1	10%	.	.	.	5%
C=C(CN(C)C)C(=O)c1cc(C)ccc1C	1.8µM*	.	-6%	.	9%[57.1 µM]
CSc1nc(NCCN(C)C)c2sc3nc(-c4ccco4)c4c(c3c2n1)CCC4	33%	.	-3%	.	12%[57.1 µM]
CC(=O)c1cccc(NC(=O)c2ccc3c(c2)N(Cc2ccc(C)cc2)CCS3)c1	11%	.	5%	-3%	16%
Cc1cnc(SCc2ccccn2)nc1C1CCCN(C(=O)c2scc3c2CCCC3)C1 (stereo not drawn)	.	.	1%	.	.
CN(Cc1ccccc1)c1nc(-c2ccc(F)cc2)cc(C(F)(F)F)n1	17%	.	1%	12%	16%
COc1ccc2c(c1)c1c(c(=O)n(-c3ccc(OC)c(OC)c3)c(=O)n1Cc1ccccc1C)n2C	43%	.	0%	0%	12%
CCOC(=O)c1ccc(NC(=O)c2ccccc2[N+](=O)[O-])cc1	3%	1%	10%	-40%	-2%
COc1cccc(-c2nnc(SCC(=O)NC3CCCCC3)o2)c1	-3%	.	-2%	-1%	-3%
O=c1c2c3nc4ccccc4nc3n(Cc3ccccc3)c2ncn1Cc1ccco1	18µM*	-4%	4%	-2%	25%
CCN(CC)CCn1c(-c2ccccc2)csc1=Nc1ccccc1	3%	.	28µM*	5%	-2%
Cc1ccccc1S(=O)(=O)NC1OC(=O)C(Cl)=C1Cl (stereo not drawn)	13µM*	-1%	1%	5%	-8%
O=C(CNC(=O)C1CCCCC1)OCC(=O)c1ccccc1	4%	.	2%	.	0%
CC(C)CNC(=O)C1Nc2ccc(C(F)(F)F)cc2C2C=CCC12 (stereo not drawn)	-15%[57.1 µM]	.	0%	.	-2%[57.1 µM]
